In the supplement of paper PMC7724964:

T1: VCL 1-259 Vinculin (domain begin residue: 1, domain end residue: 259), P18206
T1 chain: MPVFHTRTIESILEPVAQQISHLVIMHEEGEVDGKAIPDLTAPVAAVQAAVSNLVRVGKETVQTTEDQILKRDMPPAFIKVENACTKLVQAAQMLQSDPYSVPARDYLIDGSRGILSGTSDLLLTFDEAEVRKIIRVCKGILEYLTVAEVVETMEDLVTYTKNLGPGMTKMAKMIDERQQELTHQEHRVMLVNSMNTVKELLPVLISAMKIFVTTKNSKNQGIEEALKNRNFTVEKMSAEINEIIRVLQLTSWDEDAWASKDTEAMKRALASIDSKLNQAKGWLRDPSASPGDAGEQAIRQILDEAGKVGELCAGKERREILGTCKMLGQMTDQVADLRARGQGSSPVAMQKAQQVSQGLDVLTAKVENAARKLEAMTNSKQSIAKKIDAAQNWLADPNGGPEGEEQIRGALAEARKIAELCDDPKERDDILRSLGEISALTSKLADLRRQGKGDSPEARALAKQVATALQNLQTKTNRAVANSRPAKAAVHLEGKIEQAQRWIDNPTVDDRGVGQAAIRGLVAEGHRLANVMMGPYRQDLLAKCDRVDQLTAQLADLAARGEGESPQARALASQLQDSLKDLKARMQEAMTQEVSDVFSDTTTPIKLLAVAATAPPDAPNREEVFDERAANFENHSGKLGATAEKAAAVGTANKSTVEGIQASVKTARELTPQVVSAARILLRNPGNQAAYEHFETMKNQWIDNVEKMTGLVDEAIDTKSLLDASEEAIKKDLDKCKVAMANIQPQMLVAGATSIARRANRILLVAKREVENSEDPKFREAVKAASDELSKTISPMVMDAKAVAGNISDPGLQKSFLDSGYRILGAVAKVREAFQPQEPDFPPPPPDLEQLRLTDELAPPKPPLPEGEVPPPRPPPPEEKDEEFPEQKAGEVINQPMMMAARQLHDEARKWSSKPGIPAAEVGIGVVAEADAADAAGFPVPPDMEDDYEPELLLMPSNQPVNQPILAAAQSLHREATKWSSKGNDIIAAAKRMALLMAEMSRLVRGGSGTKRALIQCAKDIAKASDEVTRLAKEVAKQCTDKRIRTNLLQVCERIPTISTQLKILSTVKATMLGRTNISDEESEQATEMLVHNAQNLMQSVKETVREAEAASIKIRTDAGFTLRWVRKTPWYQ


Target: T1, VCL 1-259 Vinculin (domain begin …
Assay: phage ELISA signal ratio (GST-PRM binding over GST background); higher = stronger binding of peptide-phage to the PRM
In short: (§1)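 Five rounds of selection were carried out against human peptide recognition domains fused to the C-terminus of glutathione S-transferase (GST) and expressed in 96-well plates. The M13 phage library presented randomized hexadecapeptides, cysteine-free and glycine-flanked, on the gene-8 major coat protein. For each value, the phage ELISA signal on the GST-domain fusion was divided by the signal on GST alone.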

Binder | phage ELISA signal ratio
MMPTTEDGWEMWLAEL | 21.4
FDTPLWEQAMWEALGE | 13.2
HEIWETDWQWIIDQAY | 20.4
WDPQADWQEQVQYWLV | 20.4
LWDWTPETEQWFQEIV | 13.5
TAHDWIDEWLVQAMLQ | 20.3
FPQMWQSPDFWEDWLL | 12.6
LDSFWDAENVIRSIMI | 12.9
VDDQEWPNMEMLLGIV | 17.4
YWDAGEVMAQIIQSAH | 11.9
MPPWTEDAESWHMWLI | 14.8
SDDWFFDLTHSIISTD | 18.4
WWEQDQDWEEFVNAIE | 16.9
HPQEWSAEEIMVGILY | 14.1
DNWYWEAWDAAFLTNG | 20.4
WPDDLDWGTWLETLPL | 13.3
NTVEWQDMEGHLLGIV | 15.3
QMIEFWTEEEIMHWVH | 13.6
LTGEIWDAEKVIHYVM | 11.1
APVVHDFDAYKMLMQL | 17.2
DNFENWIENWLLEYNG | 9.78
WGSEDTQYWLEYVNSV | 24.6

Target: VASP 1-114 WH1 (domain begin residue: 1, domain end residue: 114), P50552
Sequence (P50552 whole entry): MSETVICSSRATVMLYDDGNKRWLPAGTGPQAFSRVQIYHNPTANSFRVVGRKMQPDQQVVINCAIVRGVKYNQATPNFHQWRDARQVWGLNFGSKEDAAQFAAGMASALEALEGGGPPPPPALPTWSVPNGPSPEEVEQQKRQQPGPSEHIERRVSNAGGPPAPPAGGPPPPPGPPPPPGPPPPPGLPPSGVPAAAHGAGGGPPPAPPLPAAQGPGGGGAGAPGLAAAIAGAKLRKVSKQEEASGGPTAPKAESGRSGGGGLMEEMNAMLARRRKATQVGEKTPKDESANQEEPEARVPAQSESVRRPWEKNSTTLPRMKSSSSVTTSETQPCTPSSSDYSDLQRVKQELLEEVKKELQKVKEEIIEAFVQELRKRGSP
Assay: as above
In short: as §1

Binder | phage ELISA signal ratio
LDMFWPEPPMFNREIP | 24.9
NLETWAWPPWPQEFND | 23.3
DPYWVWPDLPHNVSHP | 19.2
STQKDNNWPLPPVMEE | 21.6
NWDIWPDWPPTQSVMW | 5.89
WPPAPPTEQHRQMWAK | 7.1

Target: WDR5 20-334 WD40 (domain begin residue: 20, domain end residue: 334), P61964
Assay: as above
In short: as §1

Binder | phage ELISA signal ratio
RTEPYQWMKAAGFPTS | 9.24
